Consider three sequences from publication PMC8384837, “Expanding the binding specificity for RNA recognition by a PUF domain”.

Chain of PUM1 PUF domain R4-NPA (Q14671 828-1176 H972P/Q975A): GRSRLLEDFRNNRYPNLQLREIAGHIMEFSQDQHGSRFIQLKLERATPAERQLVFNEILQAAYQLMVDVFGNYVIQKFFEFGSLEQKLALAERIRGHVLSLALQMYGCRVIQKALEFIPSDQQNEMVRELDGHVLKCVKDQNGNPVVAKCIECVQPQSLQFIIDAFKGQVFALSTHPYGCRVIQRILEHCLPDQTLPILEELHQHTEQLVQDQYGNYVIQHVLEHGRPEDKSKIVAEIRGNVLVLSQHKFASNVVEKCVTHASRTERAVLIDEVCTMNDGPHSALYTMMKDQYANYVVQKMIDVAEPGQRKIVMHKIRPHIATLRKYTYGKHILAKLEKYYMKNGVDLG

The experiment concerns the target PUM1 PUF domain R4-NPA (Homo sapiens, UniProt Q14671 828-1176, H972P;Q975A). Nature of the experiment: yeast three-hybrid, YBZ-1, SC-Leu-His + 0.5 mM 3-AT, 4 days. To be noted: tags: N-Gal4 AD-HA kept; label: inside an RPR1-promoter hybrid RNA with tandem MS2 sites; ssRNA. Put shortly: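 Repeat regions from input (SC-Leu) and selection (SC-Leu-His + 0.5 mM 3-AT) plates were PCR-amplified and Illumina-sequenced after four days of growth. The cells were strain YBZ-1 with a LexA–MS2 coat fusion and a HIS3 reporter, co-expressing Pumilio-1 PUF domain libraries and matching RNA elements from a centromeric plasmid. The interaction score is the log change in variant frequency from input to selection, taken in log2 with a pseudocount of 1 for absent variants.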
Regarding “GGCUAGAACUAGUGGAUCCCCCGGCGCCCGGCGGCUCGAGCCCGGGUAAGUGUAAAUAGUCUGCAUGCCGCCGGGCGCCAUGCCUGCAGGUCGACUCUAGAAAACAUG”, the binding signal was 1.59 log2 enrichment (interaction score).
On to “GGCUAGAACUAGUGGAUCCCCCGGCGCCCGGCGGCUCGAGCCCGGGUAAGUGUAUAUAGUCUGCAUGCCGCCGGGCGCCAUGCCUGCAGGUCGACUCUAGAAAACAUG”, for which the binding signal was 4 log2 enrichment (interaction score).
For “GGCUAGAACUAGUGGAUCCCCCGGCGCCCGGCGGCUCGAGCCCGGGUAAGUGUACAUAGUCUGCAUGCCGCCGGGCGCCAUGCCUGCAGGUCGACUCUAGAAAACAUG”, the binding signal is 0.72 log2 enrichment (interaction score).
